The text below walks through data of paper PMC4081100, “A DNA-binding-site landscape and regulatory network analysis for NAC transcription factors in Arabidopsis thaliana”.

Holding throughout (assay): universal protein binding microarray (PBM); transcription factors of Arabidopsis thaliana; high values mean tight binding
The target in one assay is T1, GST-ANAC092(1-176) (Arabidopsis thaliana, UniProt Q9FKA0 1-176).
T1 sequence: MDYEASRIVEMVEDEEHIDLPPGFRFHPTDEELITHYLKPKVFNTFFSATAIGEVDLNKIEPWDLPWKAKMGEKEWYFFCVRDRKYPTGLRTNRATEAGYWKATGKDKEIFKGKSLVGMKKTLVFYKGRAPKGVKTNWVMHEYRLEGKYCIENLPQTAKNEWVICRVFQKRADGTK
Conditions: protein: recombinant; tags: GST; chain copies: 2; dsDNA, one strand shown. In short, it runs like this:
(§1)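 Protein amounts were determined by A280 or anti-GST western blot after glutathione–Sepharose 4B purification of GST-tagged proteins induced in cells, with zinc acetate included for zinc-finger proteins. Duplicate runs at 200 to 500 nM final were done on custom all-10-mer Agilent 4 × 180K arrays made double-stranded by primer extension. The normalised enrichment score (E-score) over gapped and ungapped 8-mers is the measure of binding.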

Another assay concerns the target GST-NTL6(1-168) (Arabidopsis thaliana, UniProt Q9SCK6 1-168). Conditions: protein: recombinant; tags: GST; chain copies: 2; dsDNA, one strand shown. In short, it runs like this:
as §1

For the next assay, the target named is T2, GST-ANAC019 NAC domain (Arabidopsis thaliana, UniProt Q9C932 14-162).
T2 sequence: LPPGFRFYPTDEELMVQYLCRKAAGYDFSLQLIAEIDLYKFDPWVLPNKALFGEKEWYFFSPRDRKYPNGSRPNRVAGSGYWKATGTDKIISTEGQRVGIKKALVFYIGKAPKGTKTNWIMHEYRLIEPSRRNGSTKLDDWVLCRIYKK
Conditions: protein: recombinant; tags: GST; chain copies: 2; dsDNA, one strand shown. In short, it runs like this: as §1

For the next assay, the target named is T3, GST-ANAC055(1-171) (Arabidopsis thaliana, UniProt Q9LDY8 1-171).
T3 sequence: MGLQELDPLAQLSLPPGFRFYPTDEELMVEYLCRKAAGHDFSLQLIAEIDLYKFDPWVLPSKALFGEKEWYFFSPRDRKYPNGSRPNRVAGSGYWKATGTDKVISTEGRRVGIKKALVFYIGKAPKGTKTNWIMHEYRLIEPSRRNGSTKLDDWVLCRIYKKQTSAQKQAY
Conditions: protein: recombinant; tags: GST; chain copies: 2; dsDNA, one strand shown. In a few lines:
as §1

The target of assay [1] is T4, GST-ANAC092(1-285) full length (Arabidopsis thaliana, UniProt Q9FKA0 1-285).
T4 sequence: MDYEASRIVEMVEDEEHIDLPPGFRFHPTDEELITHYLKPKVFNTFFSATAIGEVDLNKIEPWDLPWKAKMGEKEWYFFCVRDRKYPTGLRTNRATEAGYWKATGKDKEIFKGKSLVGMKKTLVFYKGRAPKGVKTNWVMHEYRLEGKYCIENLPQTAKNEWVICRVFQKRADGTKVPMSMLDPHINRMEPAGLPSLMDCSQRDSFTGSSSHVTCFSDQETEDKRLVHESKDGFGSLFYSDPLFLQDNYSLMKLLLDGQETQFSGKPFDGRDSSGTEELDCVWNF
Conditions: protein: recombinant; tags: GST; chain copies: 2; dsDNA, one strand shown. In a few lines:
as §1

For a further assay, the target named is T5, GST-NST2(1-184) (Arabidopsis thaliana, UniProt Q9M274 1-184).
T5 sequence: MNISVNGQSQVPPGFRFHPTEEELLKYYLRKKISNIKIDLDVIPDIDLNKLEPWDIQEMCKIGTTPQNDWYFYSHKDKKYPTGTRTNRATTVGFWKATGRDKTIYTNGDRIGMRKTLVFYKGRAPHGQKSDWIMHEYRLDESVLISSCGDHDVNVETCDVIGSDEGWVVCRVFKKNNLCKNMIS
Conditions: protein: recombinant; tags: GST; chain copies: 2; dsDNA, one strand shown. In short, it runs like this: as §1

Another assay addresses T6, GST-SND1(1-203) (Arabidopsis thaliana, UniProt Q9LPI7 1-203).
T6 sequence: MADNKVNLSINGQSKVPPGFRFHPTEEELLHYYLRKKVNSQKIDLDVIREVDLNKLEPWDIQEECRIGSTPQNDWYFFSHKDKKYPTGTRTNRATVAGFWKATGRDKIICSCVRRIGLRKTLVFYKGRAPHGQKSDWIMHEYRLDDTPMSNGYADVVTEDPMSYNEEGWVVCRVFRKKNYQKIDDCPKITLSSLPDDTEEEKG
Conditions: protein: recombinant; tags: GST; chain copies: 2; dsDNA, one strand shown. In short, it runs like this:
as §1

In a further assay the target is T7, GST-VND3 NAC domain (Arabidopsis thaliana, UniProt Q9FH59 12-162).
T7 sequence: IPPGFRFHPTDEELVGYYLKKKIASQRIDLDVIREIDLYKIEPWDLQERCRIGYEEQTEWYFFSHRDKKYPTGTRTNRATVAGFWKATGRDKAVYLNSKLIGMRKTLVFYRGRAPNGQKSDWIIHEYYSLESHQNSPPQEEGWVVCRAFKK
Conditions: protein: recombinant; tags: GST; chain copies: 2; dsDNA, one strand shown. In a few lines:
as §1

Another assay addresses GST-WRKY1(266-371) (Arabidopsis thaliana, UniProt Q9SI37 266-371). Conditions: protein: recombinant; tags: GST; dsDNA, one strand shown. In short, it runs like this:
as §1

The target in the next assay is T8, GST-ATAF1 NAC domain (Arabidopsis thaliana, UniProt Q39013 7-158).
T8 sequence: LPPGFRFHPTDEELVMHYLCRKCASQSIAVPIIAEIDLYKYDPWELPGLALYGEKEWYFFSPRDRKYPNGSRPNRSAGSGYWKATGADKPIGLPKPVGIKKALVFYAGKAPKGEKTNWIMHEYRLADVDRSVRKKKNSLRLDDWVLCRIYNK
Conditions: protein: recombinant; tags: GST; chain copies: 2; dsDNA, one strand shown. In short, it runs like this:
as §1

In a further assay the target is T9, GST-NAP(1-166) (Arabidopsis thaliana, UniProt O49255 1-166).
T9 sequence: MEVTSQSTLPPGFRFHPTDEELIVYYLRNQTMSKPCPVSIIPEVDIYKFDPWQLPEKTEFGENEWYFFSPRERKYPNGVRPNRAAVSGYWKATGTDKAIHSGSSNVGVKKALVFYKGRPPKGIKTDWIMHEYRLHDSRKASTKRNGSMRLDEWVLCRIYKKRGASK
Conditions: protein: recombinant; tags: GST; chain copies: 2; dsDNA, one strand shown. In short, it runs like this: as §1

The next assay has as its target T10, GST-VND7 NAC domain (Arabidopsis thaliana, UniProt Q9C8W9 9-158).
T10 sequence: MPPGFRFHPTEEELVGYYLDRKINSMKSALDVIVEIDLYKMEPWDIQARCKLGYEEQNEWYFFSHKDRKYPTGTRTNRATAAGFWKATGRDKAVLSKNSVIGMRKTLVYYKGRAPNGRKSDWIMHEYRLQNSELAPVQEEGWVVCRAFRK
Conditions: protein: recombinant; tags: GST; chain copies: 2; dsDNA, one strand shown. In short, it runs like this: as §1

In the next assay the target is T11, GST-NTL8 NAC domain (Arabidopsis thaliana, UniProt Q9XIN7 14-156).
T11 sequence: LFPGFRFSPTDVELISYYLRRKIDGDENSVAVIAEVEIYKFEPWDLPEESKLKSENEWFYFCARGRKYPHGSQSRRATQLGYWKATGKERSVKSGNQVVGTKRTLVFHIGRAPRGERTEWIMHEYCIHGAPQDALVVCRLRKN
Conditions: protein: recombinant; tags: GST; chain copies: 2; dsDNA, one strand shown. In a few lines: as §1

Sequence of GST-NTL6(1-168) (Q9SCK6 1-168): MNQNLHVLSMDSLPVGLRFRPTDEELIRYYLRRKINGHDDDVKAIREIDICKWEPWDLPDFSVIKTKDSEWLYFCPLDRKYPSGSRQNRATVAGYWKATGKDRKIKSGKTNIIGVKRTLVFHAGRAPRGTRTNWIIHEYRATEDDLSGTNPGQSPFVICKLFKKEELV
Sequence of GST-WRKY1(266-371) (Q9SI37 266-371): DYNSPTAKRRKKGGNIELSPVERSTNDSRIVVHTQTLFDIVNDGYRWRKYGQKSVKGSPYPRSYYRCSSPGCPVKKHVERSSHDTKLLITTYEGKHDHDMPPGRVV

Consider AAGTCAGA, for which the binding signal was 0.0562 E-score with GST-ANAC092(1-176); 0.0583 E-score with GST-NTL6(1-168); 0.0582 E-score with GST-ANAC019 NAC domain; 0.073 E-score with GST-ANAC055(1-171); 0.14 E-score in assay [1]; 0.132 E-score with GST-NST2(1-184). The binding signal with GST-SND1(1-203) came to 0.0642 E-score; in the assay with GST-VND3 NAC domain, 0.166 E-score; with GST-WRKY1(266-371), 0.455 E-score.

In the case of GTACGCGA, the binding signal with GST-ANAC092(1-176) came to 0.245 E-score; with GST-ANAC055(1-171), 0.0563 E-score; with GST-ATAF1 NAC domain, 0.234 E-score; in assay [1] it was 0.4 E-score; with GST-NAP(1-166), 0.188 E-score; with GST-NST2(1-184), 0.129 E-score. Besides, the binding signal with GST-SND1(1-203) came out at 0.288 E-score; with GST-VND3 NAC domain, 0.11 E-score; with GST-VND7 NAC domain, 0.133 E-score.

AGCGTAAA: the binding signal worked out at 0.223 E-score in the assay with GST-ANAC092(1-176); 0.0508 E-score with GST-ANAC019 NAC domain; 0.12 E-score in the assay with GST-ATAF1 NAC domain; 0.241 E-score in assay [1]; 0.126 E-score in the assay with GST-NAP(1-166); 0.244 E-score with GST-NST2(1-184). For the same sequence, the binding signal in the assay with GST-SND1(1-203) was 0.413 E-score; with GST-VND3 NAC domain, 0.15 E-score; with GST-VND7 NAC domain, 0.119 E-score.

On to AATTACGC, for which the binding signal with GST-ANAC092(1-176) stood at 0.17 E-score; in the assay with GST-ANAC055(1-171), 0.155 E-score; in the assay with GST-ATAF1 NAC domain, 0.18 E-score; in [1], 0.243 E-score; with GST-NAP(1-166) it was 0.144 E-score; with GST-NST2(1-184), 0.199 E-score. In addition, the figures for the binding signal with GST-SND1(1-203), with GST-VND3 NAC domain and with GST-VND7 NAC domain were 0.428 E-score, 0.119 E-score and 0.13 E-score, respectively.

With ATGGCGTA, the binding signal in the assay with GST-ANAC092(1-176) stood at 0.393 E-score; in the assay with GST-ATAF1 NAC domain, 0.185 E-score; in assay [1], 0.426 E-score; with GST-NAP(1-166) it was 0.184 E-score; with GST-NST2(1-184), 0.299 E-score; with GST-SND1(1-203) it was 0.452 E-score. The binding signal was found to be 0.149 E-score with GST-VND3 NAC domain and 0.192 E-score with GST-VND7 NAC domain.

For the sequence AATACTTA, the binding signal turned out to be 0.405 E-score with GST-NTL6(1-168); 0.135 E-score in the assay with GST-ANAC019 NAC domain; 0.162 E-score with GST-ANAC055(1-171); 0.254 E-score with GST-ATAF1 NAC domain; 0.104 E-score in assay [1]; 0.0916 E-score with GST-NST2(1-184). Further, the binding signal in the assay with GST-NTL8 NAC domain came out at 0.0845 E-score; in the assay with GST-SND1(1-203) it was 0.0985 E-score; with GST-VND3 NAC domain it was 0.187 E-score; with GST-VND7 NAC domain it was 0.0602 E-score.

As to CAAAAGTC, the binding signal was determined as 0.0755 E-score with GST-ANAC092(1-176); 0.0864 E-score in the assay with GST-NTL6(1-168); 0.138 E-score in the assay with GST-ANAC055(1-171); 0.222 E-score in the assay with GST-ATAF1 NAC domain; 0.112 E-score in [1]; 0.252 E-score in the assay with GST-NST2(1-184). Also, the binding signal with GST-SND1(1-203) was determined as 0.133 E-score; with GST-VND3 NAC domain, 0.141 E-score; with GST-WRKY1(266-371), 0.432 E-score.

On to CACGTTAG, for which the binding signal with GST-ANAC092(1-176) turned out to be 0.387 E-score; in the assay with GST-ANAC055(1-171) it was 0.0916 E-score; with GST-ATAF1 NAC domain it was 0.13 E-score; in [1], 0.412 E-score; with GST-NAP(1-166) it was 0.0974 E-score; with GST-NST2(1-184) it was 0.117 E-score. In addition, the results for the binding signal in the assay with GST-SND1(1-203), with GST-VND3 NAC domain and in the assay with GST-VND7 NAC domain were 0.237 E-score, 0.164 E-score and 0.0853 E-score, respectively.
